Experimental data as given in PubChem BioAssay.

assay: blockers of RIG-like receptor reporter activation – cell-based, Sendai virus stimulus, luciferase, 10K MLSCN set, TLR/RLR signaling modifier project, primary screen (AID 602276;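 active means inhibition at or above 50% at 10 µM; inactive means inhibition below 50%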;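 further: firefly luciferase from ISG56 promoter only with Renilla not read in this screen; 0% = Sendai virus plus DMSO and 100% = medium plus DMSO without virus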); settings: HEK293 RL24 IRF3 luciferase reporter, at 10 µM, active compounds read high

inhibition, inactive:
O=C1CCCC(O)=C1C=Nc1ccc2c(c1)oc1ccccc12 -23%
CCOC(=O)c1ccc(N(CC(=O)NC2CCCC2)C(=O)CNC(=O)c2ccco2)cc1 15.3%
COc1cc(NS(=O)(=O)N2CCCC2)cc(OC)c1OC 7.48%
CCOc1ccc(N2CC(C(=O)NCCc3ccc(OC)c(OC)c3)CC2=O)cc1 (stereo not given) 20.4%
Cn1c(=O)c(C(=O)Nc2cccnc2)c(O)c2ccccc21 -29.2%
COCCNC(=O)C(c1ccc(C)o1)N(Cc1ccc(OC)cc1)C(=O)Cn1nnc2ccccc21 (stereo not given) 10.1%
O=C(c1cc2cc(Cl)cc(Cl)c2oc1=O)N1CCOCC1 26.9%
COc1ccc2nc(N3CCC(C)CC3)c(C#N)cc2c1 -48.2%
C/C(=C\c1ccco1)C1C(C#N)=C(N)OC2=C1C(=O)CC(C)(C)C2 (stereo not given) 15.4%
CCOC(=O)c1c(C)[nH]c(C)c1C(=O)COC(=O)CNC(=O)c1ccc(OCC)cc1 14.3%
CCCCNC(=O)Cn1c(=O)n(C)c2ccccc21 9.9%
c1ccc(OCc2nc3ccccc3[nH]2)cc1 -47.4%
O=C(CSc1nc2ccccc2s1)N1CCN(C(=O)c2ccco2)CC1 7.64%
CCCSc1nc(N)c(C#N)c(-c2ccc(C)cc2)c1C#N 3.6%
CN(C(=O)Cn1c(=O)n(CCCCC(=O)NC2CCCC2)c(=O)c2ccccc21)C1CCCCC1 16.4%
CC1(C)CNC(=O)CC(C)(C)N1O -4.83%
COc1ccc(Cl)cc1Nc1nc(NCCO)nc(N2CCCC2)n1 11.5%
CCOC(=O)c1ccc(S(=O)(=O)Nc2cc(C(C)(C)C)no2)cc1 -7.27%
CCCCCCn1c(SCC(=O)OC)nc2c1c(=O)[nH]c(=O)n2C 9.4%
COc1ccc(CCNC(=O)CSCc2n[nH]c(=O)[nH]2)cc1OC 19.2%
COc1ccc(-c2nc3c(c(SCC(=O)N4CCOCC4)n2)COC(C)(C)C3)cc1 12.6%
CN1CCN(CC(=O)N2c3ccccc3C(C)(c3ccccc3)CC2(C)C)CC1 (stereo not given) 35.9%
CCN(CC)CCOc1cccc(C(C)C)c1 6.62%
O=C(CN1C(=O)CC(c2ccco2)Sc2ccccc21)Nc1ccccc1F (stereo not given) 12.5%
COCCN(CC(=O)NCc1ccccc1)C(=O)CCC(=O)Nc1ccccn1 19.1%
CCCCc1cc(=O)oc2cc(OCC(=O)N(CC)CC)c(Cl)cc12 12.5%
CC(=O)Nc1cccc(NC(=O)c2oc3ccccc3c2C)c1 -37.4%
CCN(CC)CCCn1c(=S)[nH]c2cc(Cl)ccc2c1=O 12.1%
CCn1c(SCC(=O)c2ccc(OC)cc2)nnc1C(C)NC(=O)c1ccc(OC)cc1 (stereo not given) -3.91%
CCCCOC(=O)CN1C(=O)c2ccc(C(=O)OCCCC)cc2C1=O -2.49%
CC(C)CCNC(=O)C(c1cccs1)N(CC1CCCO1)C(=O)Cn1nnc2ccccc21 (stereo not given) 10.3%
O=C(CNC(=O)c1ccccc1C(=O)O)c1ccccc1 -17.6%
CS(=O)(=O)N1CCCC(C(=O)N2CCOCC2)C1 (stereo not given) 11.5%
Cc1ccc(NC(=O)C2CCCN2S(=O)(=O)c2cccc3cccnc23)cc1F (stereo not given) 9.99%
Cc1cc(C(=O)NCCCN2CCOCC2)n(-c2ccccc2)n1 9.1%
CCc1nn(CC(=O)N2CCN(Cc3ccc4c(c3)OCO4)CC2)c(=O)c2cc3occc3n12 -5.95%
Cc1ccc2c(c1)nnn2C1CCN(C(=O)NC23CC4CC(CC(C4)C2)C3)CC1 18.3%
CCN(CC)CCOC(=O)c1c(C)oc2ccc(O)cc12 8.25%
Cc1onc(-c2ccccc2Cl)c1C(=O)NCc1cccnc1 17.8%
COc1cccc(NC(=O)c2ccco2)c1 -31.2%

assay: TLR3 IRF3 reporter activation blockers – cell-based, poly I:C stimulus, luciferase, 10K MLSCN set, primary screen (AID 602277); settings: HEK293-TLR3 RL24 IRF3 luciferase reporter, at 10 µM, active compounds read high

inhibition, inactive:
O=C1CCCC(O)=C1C=Nc1ccc2c(c1)oc1ccccc12 -100%
CCOC(=O)c1ccc(N(CC(=O)NC2CCCC2)C(=O)CNC(=O)c2ccco2)cc1 18.5%
COc1cc(NS(=O)(=O)N2CCCC2)cc(OC)c1OC 16.9%
CCOc1ccc(N2CC(C(=O)NCCc3ccc(OC)c(OC)c3)CC2=O)cc1 (stereo not given) 25.1%
Cn1c(=O)c(C(=O)Nc2cccnc2)c(O)c2ccccc21 -42.3%
COCCNC(=O)C(c1ccc(C)o1)N(Cc1ccc(OC)cc1)C(=O)Cn1nnc2ccccc21 (stereo not given) 6.31%
O=C(c1cc2cc(Cl)cc(Cl)c2oc1=O)N1CCOCC1 30.3%
COc1ccc2nc(N3CCC(C)CC3)c(C#N)cc2c1 -170%
C/C(=C\c1ccco1)C1C(C#N)=C(N)OC2=C1C(=O)CC(C)(C)C2 (stereo not given) 18.7%
CCOC(=O)c1c(C)[nH]c(C)c1C(=O)COC(=O)CNC(=O)c1ccc(OCC)cc1 28.6%
CCCCNC(=O)Cn1c(=O)n(C)c2ccccc21 30%
c1ccc(OCc2nc3ccccc3[nH]2)cc1 -118%
O=C(CSc1nc2ccccc2s1)N1CCN(C(=O)c2ccco2)CC1 22.8%
CCCSc1nc(N)c(C#N)c(-c2ccc(C)cc2)c1C#N 9.67%
CN(C(=O)Cn1c(=O)n(CCCCC(=O)NC2CCCC2)c(=O)c2ccccc21)C1CCCCC1 25.2%
CC1(C)CNC(=O)CC(C)(C)N1O 19.7%
COc1ccc(Cl)cc1Nc1nc(NCCO)nc(N2CCCC2)n1 16.2%
CCOC(=O)c1ccc(S(=O)(=O)Nc2cc(C(C)(C)C)no2)cc1 -2.9%
CCCCCCn1c(SCC(=O)OC)nc2c1c(=O)[nH]c(=O)n2C 31.6%
COc1ccc(CCNC(=O)CSCc2n[nH]c(=O)[nH]2)cc1OC 24.3%
COc1ccc(-c2nc3c(c(SCC(=O)N4CCOCC4)n2)COC(C)(C)C3)cc1 19.9%
CN1CCN(CC(=O)N2c3ccccc3C(C)(c3ccccc3)CC2(C)C)CC1 (stereo not given) 26.8%
CCN(CC)CCOc1cccc(C(C)C)c1 13.5%
O=C(CN1C(=O)CC(c2ccco2)Sc2ccccc21)Nc1ccccc1F (stereo not given) 15.3%
COCCN(CC(=O)NCc1ccccc1)C(=O)CCC(=O)Nc1ccccn1 19.4%
CCCCc1cc(=O)oc2cc(OCC(=O)N(CC)CC)c(Cl)cc12 30.7%
CC(=O)Nc1cccc(NC(=O)c2oc3ccccc3c2C)c1 -104%
CCN(CC)CCCn1c(=S)[nH]c2cc(Cl)ccc2c1=O 21.3%
CCn1c(SCC(=O)c2ccc(OC)cc2)nnc1C(C)NC(=O)c1ccc(OC)cc1 (stereo not given) 9.81%
CCCCOC(=O)CN1C(=O)c2ccc(C(=O)OCCCC)cc2C1=O 26%
CC(C)CCNC(=O)C(c1cccs1)N(CC1CCCO1)C(=O)Cn1nnc2ccccc21 (stereo not given) 35.6%
O=C(CNC(=O)c1ccccc1C(=O)O)c1ccccc1 -49%
CS(=O)(=O)N1CCCC(C(=O)N2CCOCC2)C1 (stereo not given) 3.97%
Cc1ccc(NC(=O)C2CCCN2S(=O)(=O)c2cccc3cccnc23)cc1F (stereo not given) 33.6%
Cc1cc(C(=O)NCCCN2CCOCC2)n(-c2ccccc2)n1 24.9%
CCc1nn(CC(=O)N2CCN(Cc3ccc4c(c3)OCO4)CC2)c(=O)c2cc3occc3n12 -24.9%
Cc1ccc2c(c1)nnn2C1CCN(C(=O)NC23CC4CC(CC(C4)C2)C3)CC1 22.5%
CCN(CC)CCOC(=O)c1c(C)oc2ccc(O)cc12 6.72%
Cc1onc(-c2ccccc2Cl)c1C(=O)NCc1cccnc1 19.3%
COc1cccc(NC(=O)c2ccco2)c1 -128%
